Results as given in PubChem BioAssay (NCI).
This is part of a sample that, as a whole, favours compounds with a hit. Of some 83,000 tested, about 20% had one in any assay.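 Method: cells in 96-well plates; compound added at one concentration; 48 h incubation; percent growth measured; values under 10 scored active.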 A number with no mark means an inactive call. Activity calls are given as the source filed them.

Test system: HT29 colon
Assay: NCI-60 one-dose screen, 48 h (100 = growth as untreated, 0 = no growth, -100 = all killed)
Settings: 10 µM

Row | Compound | growth
1 | COc1cc2cc(C(=O)N3C[C@@H](CCl)c4c3cc(OC(=O)N3CCN(C)[C@@H]5CSSC[C@H]53)c3ccccc43)[nH]c2c(OC)c1OC | -50.7% (active)
2 | CC1=C(CCC=O)C2=C(C)C3(CC3)[C@@](C)(O)C(=O)C2=C1 | -56.1% (active)
3 | COC(=O)C[C@](O)(CCC(C)C)C(=O)O[C@@H]1C(OC)=C[C@]23CCCN2CCc2cc4c(cc2[C@H]13)OCO4 | -62.1% (active)
4 | O=C(/C=C/c1ccc(Cl)cc1)c1nc2ccccc2n1Cc1ccc(F)cc1 | 5.22% (active)
5 | CC[C@]12C=CCN3CC[C@@]4(c5ccc(OC)cc5N(C)[C@H]4[C@@](O)(C(=O)OC)[C@@H]1OC(=O)CCC[P+](C1CCCCC1)(C1CCCCC1)C1CCCCC1)[C@@H]32 | -56.7% (active)
6 | CC1=C2C(=C[C@@](C)(COP(=O)(Oc3ccccc3)Oc3ccccc3)[C@@H]2O)C(=O)[C@@](C)(O)C12CC2 | -57.3% (active)
7 | CC(=O)Oc1ccccc1C(=O)NC([Se])=NC1CCCCC1 | 32.1%
8 | CCOP(=O)(CC(F)(F)C(F)(F)F)OCC | -44.6% (active)
9 | CC(C)C[C@H](NC(=O)CNC(=O)C[C@H]1O[C@@H]2OC3(C)CC[C@H]4[C@H](C)CC[C@@H]([C@H]1C)[C@@]24OO3)B(O)O | -56% (active)
10 | C[C@H]1[C@@H](Oc2ccc(-c3cn(-c4ccnc5cc(Cl)ccc45)nn3)cc2)O[C@@H]2OC3(C)CC[C@H]4[C@H](C)CC[C@@H]1[C@@]24OO3 | 22.3%
11 | C[C@H]1[C@H](OC(=O)CCC(=O)N(CCCc2cn(-c3ccc([N+](=O)[O-])cc3)nn2)CCNc2ccnc3cc(Cl)ccc23)O[C@@H]2OC3(C)CC[C@H]4[C@H](C)CC[C@@H]1[C@@]24OO3 | -6.33% (active)
